Consider 27 compounds from PubChem BioAssay (NCATS).

Inconclusive results are not listed. A number with no mark means an inactive call. Active and inactive are the calls of the source. Unless noted, calls come from the whole dose curve; as a rule, active = well fitted curve in the direction sought with a large enough effect; inconclusive = small, poorly fitted or top-dose-only effect, or another doubt; inactive = no such curve, though single readings can be large; an effect the other way counts as inactive or inconclusive.

Usually viability stands for a read-out of living cells in per cent, often relative to untreated cells.

The target in assay [1] is Aldehyde dehydrogenase, mitochondrial (Homo sapiens) (UniProt P05091). Put plainly: qHTS for Inhibitors of the Aldehyde Dehydrogenase Family (ALDH2) Confirmatory screens (AID 2061303; active = well fitted inhibition curve with a large enough effect; title and protocol of this record describe different tests; note: nearly all actives have a fitted effect of over 45% in size; note: potency is the fitted concentration of half-maximal effect). The settings on record: ALDH inhibition qHTS; series mostly up to 45.4 µM.
A short description of assay [2]: qHTS for Inhibitors of the Aldehyde Dehydrogenase Family (ALDH1A2, ALDH1A3, ALDH2, ALDH3A1) (AID 2061307). For Potency: test system not described further here; potency is the fitted concentration of half-maximal effect. Note: nearly all actives have a fitted effect of over 50% in size. The settings on record: ALDH inhibition qHTS; series mostly up to 50.3 µM. In general terms: Quantitative high-throughput screening tests each substance at several concentrations.
In assay [3] the target is Aldehyde dehydrogenase, mitochondrial (Homo sapiens) (UniProt P05091). Put plainly: qHTS for Inhibitors of the Aldehyde Dehydrogenase Family (ALDH2) Primary screen (AID 2061308). Note: nearly all actives have a fitted effect of over 55% in size. Note: potency is the fitted concentration of half-maximal effect. The note with it: ALDH2 enzyme inhibition qHTS, 1536-well; series mostly up to 56 µM.
Assay [4] has as its target Retinal dehydrogenase 2 (Homo sapiens) (UniProt O94788). As to the kind of experiment: qHTS for Inhibitors of the Aldehyde Dehydrogenase Family (ALDH1A2) Confirmation screens (AID 2061314). Note: % is set by controls: 0 for no effect and ±100 for the full control effect; nearly all actives have a fitted effect of over 65% in size. The note with it: ALDH1A2 enzyme inhibition qHTS confirmation; series mostly up to 45.9 µM.
Assay [5] deals with Retinaldehyde dehydrogenase 3 (Homo sapiens) (UniProt P47895). As to the kind of experiment: qHTS for Inhibitors of the Aldehyde Dehydrogenase Family (ALDH1A3) Primary screen (AID 2061315).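 Note: plate controls were DMSO vehicle for no effect and reference inhibitor for full effect.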 The note with it: ALDH inhibition qHTS; series mostly up to 56 µM.
For assay [6], the target named is Aldehyde dehydrogenase 1A1 (Homo sapiens) (UniProt P00352). As to the kind of experiment: qHTS for Inhibitors of the Aldehyde Dehydrogenase Family (ALDH1A1) Confirmatory screens (AID 2061316). Note: nearly all actives have a fitted effect of over 65% in size. Note: potency is the fitted concentration of half-maximal effect. The settings on record: ALDH inhibition qHTS; series mostly up to 47.3 µM.
Assay [7] deals with Retinaldehyde dehydrogenase 3 (Homo sapiens) (UniProt P47895). Put plainly: qHTS for Inhibitors of the Aldehyde Dehydrogenase Family (ALDH1A3) Confirmatory screens (AID 2061311). Note: nearly all actives have a fitted effect of over 60% in size. Note: potency is the fitted concentration of half-maximal effect. The note with it: ALDH inhibition qHTS; series mostly up to 46 µM.
Assay [8] in a line: BET inhibitor-based combinations targeting novel dependencies in MECOM-rearranged (r) AML: SET-2 cell line (AID 2202231).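 For viability: plate controls were DMSO treated cells for no effect and wells without cells for full effect.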 Note: nearly all actives have a fitted effect of over 35% in size. Note: potency is the fitted concentration of half-maximal effect. The note with it: SET-2 AML cells viability, CellTiter-Glo luminescence, 48 h; viability: hits give low values, concentration not given here. Put shortly:
(§1)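 Here, 11-point titrations of each agent were applied to 500 seeded cells and incubated 48 hr; CellTiter-Glo signal, scaled against DMSO and empty wells, was integrated as AUC, then Z-scored within the individual line.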
In general terms: In ATP-based viability assays light output follows the ATP content of the culture.

The nature of assay [9]: BET inhibitor-based combinations targeting novel dependencies in MECOM-rearranged (r) AML: UCSD-AML1 cell line (AID 2202235).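 Note: plate controls were DMSO vehicle wells for no effect and blank wells for full effect; nearly all actives have a fitted effect of over 40% in size.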 The note with it: UCSD-AML1 AML cells viability, CellTiter-Glo, 48 h; series mostly up to 46 µM. Put shortly:
(§2)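 Normalized to DMSO and empty-well controls, the luminescence data from CellTiter-Glo after 48 hr drug exposure were fitted across 11 concentrations. Reported metrics are area under the dose-response curve and its Z-transformed form.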

Assay [10] can be described thus: BET inhibitor-based combinations targeting novel dependencies in MECOM-rearranged (r) AML: AML-191 cell line (AID 2202236; note: nearly all actives have a fitted effect of over 35% in size; note: potency is the fitted concentration of half-maximal effect). The settings on record: AML-191 viability, CellTiter-Glo luminescence, 48 h; series mostly up to 46 µM. Put shortly: as §1
Assay [11] is described as follows: BET inhibitor-based combinations targeting novel dependencies in MECOM-rearranged (r) AML: AML-194 cell line (AID 2202237;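 note: plate controls were vehicle wells for no effect and wells without cells for full effect; nearly all actives have a fitted effect of over 40% in size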). The settings on record: AML-194 (MECOM-r AML) viability, CellTiter-Glo, 48 h; series mostly up to 46 µM. An outline of the steps:
as §1

Assay [12] is described as follows: BET inhibitor-based combinations targeting novel dependencies in MECOM-rearranged (r) AML: MV-4-11 cell line (AID 2202233). Note: potency is the fitted concentration of half-maximal effect; nearly all actives have a fitted effect of over 45% in size. The settings on record: MV-4-11 AML viability, CellTiter-Glo luminescence, 48 h; series mostly up to 46 µM. Put shortly: as §2
The nature of assay [13]: BET inhibitor-based combinations targeting novel dependencies in MECOM-rearranged (r) AML: HNT-34 cell line (AID 2202234).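 Note: plate controls were vehicle wells for no effect and cell-free wells for full effect; nearly all actives have a fitted effect of over 35% in size.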 The settings on record: HNT-34 AML viability, CellTiter-Glo luminescence, 48 h; series mostly up to 46 µM. Put shortly:
as §2

Take `COc1ccc(CCCN2CCC(COC(c3ccccc3)c3ccccc3)CC2)cc1`: the Potency result in assay [1], in [2], in assay [3], in [4], in [5] and in assay [6] was “inactive” in each case.

For the compound `N[C@@H](CO)C(=O)Nc1ccc(Cl)cc1C(=O)c1ccc[nH]1`, the Potency entry in assay [1], in [2], in assay [3] and in [5] was “inactive” each time.

As to `Cc1cc2c(c(=O)[nH]1)OC(C(O)CC(C)C)O2` (stereo not drawn), the Potency result in assay [1], in assay [2] and in assay [7] was “inactive” in each case.

For the compound `Cc1cc(N[S+](=O)([O-])c2cc3c(cc2Cl)NC(=O)CO3)ccc1Cl`, the Potency result in assay [1], in [2], in assay [3], in [5] and in assay [6] was “inactive” in each case.

Turning to `CC(=O)N1CCN(c2ccc(NCc3ccc(-c4cccc(Cl)c4)o3)cc2)CC1`, the Potency is 1.13 µM (active) in [1], 1.59 µM (active) in assay [2], 2.24 µM (active) in [3] and 6.34 µM (active) in assay [6].

With `CC(=O)Nc1sc2c(c1-c1ccc(C(F)(F)F)cc1)CCNC2`, the Potency result in [1], in assay [2], in [3], in assay [5] and in [6] was “inactive” throughout.

For `S=C(Nc1cc(Cl)ccn1)N1CCN(c2ccc(Cl)c(Cl)c2)CC1`, the Potency was 5.62 µM (active) in [1], 6.31 µM (active) in [2], 3.98 µM (active) in assay [3] and 4 µM (active) in assay [6]. Also, the Potency result in assay [5] was “inactive”.

In the case of `Cc1ccc(NC(=O)CN2C(=O)N/C(=C\c3cccn3-c3ccc(P(=O)(O)O)cc3)C2=O)cc1`, the Potency entry in [1], in assay [2], in [3], in assay [5] and in [6] was “inactive” in each case.

`CN1CCN(c2cccc(Nc3nn4c(=O)c5ccc(F)cc5nc4s3)c2)CC1`: the Potency result in assay [1], in [2], in assay [3] and in assay [5] was “inactive” in each case.

For `Cc1nc(C2=NC(c3ccccc3Cl)C3=C(CCCC3=O)N2)cs1` (stereo not drawn), the Potency result in assay [1], in assay [2], in [3] and in [5] was “inactive” each time.

Turning to `CNC(=O)c1cc(Oc2ccc3nc(N[C@@H]4CCCC[C@H]4O)sc3c2)ccn1`, the Potency result in assay [1], in [3], in [5], in [9] and in assay [11] was “inactive” each time. Also, the Potency in assay [2] is 10.1 µM (active); in [8], 20.9 µM (active); in assay [10], 14.8 µM (active).

As for `FC(F)(F)c1cnc(N2CCN(C(=S)Nc3cc(Cl)ccn3)CC2)c(Cl)c1`, the Potency was 7.12 µM (active) in [1], 5.65 µM (active) in [2], 12.6 µM (active) in assay [3] and 2.52 µM (active) in assay [6]. Also, the Potency entry in assay [5] was “inactive”.

In the case of `COc1ccc(C2Nc3ccccc3C(=O)N2Cc2ccc(C(C)(C)C)cc2)cc1COc1ccc(NC(C)=O)cc1` (stereo not drawn), the Potency is 1.58 µM (active) in [1] and 3.57 µM (active) in assay [2]. Moreover, the Potency result in [3] and in assay [5] was “inactive” throughout.

Take `COc1ccc(C2Nc3ccccc3C(=O)N2Cc2ccccc2)cc1COc1ccc(Cl)cc1` (stereo not drawn): the Potency entry in assay [1], in [3] and in assay [5] was “inactive” each time. Moreover, the Potency in [2] is 5.65 µM (active).

Consider `COc1ccc(-n2cnc3cc(C(=O)N4CCCCC4)ccc32)cc1`, for which the Potency entry in assay [1], in assay [2], in [3], in assay [5], in [6] and in assay [13] was “inactive” each time. Besides, the Potency entry in assay [9], in assay [10] and in [11] was “inactive” in each case. The viability in assay [8] is 112%. Moreover, the Potency in assay [12] was 18.6 µM (active).

For the compound `O=c1cc(-c2ccccn2)oc2c(Nc3ccccc3)nccc12`, the Potency entry in assay [1] and in assay [2] was “inactive” throughout. Further, in assay [7], the Potency is 20 µM (active).

Take `CN(C)c1ccc(/C=C/C(=O)Nc2cccc([S+](=O)([O-])Nc3ccccc3F)c2)cc1`: the Potency entry in [1], in assay [2], in [3] and in assay [5] was “inactive” in each case.

In the case of `O=C1Nc2ccccc2-c2nc3ccccc3c(=O)n2-c2c(O)cccc21`, the Potency entry in assay [1], in assay [2], in assay [3] and in assay [5] was “inactive” each time.

For `COc1ccc(-c2cncc(NC(=O)c3cccs3)c2)cc1OC`, the Potency entry in [1], in [2], in assay [3] and in [6] was “inactive” in each case.

As to `CC(C)N1CCc2c(sc(NC(=O)C(F)(F)F)c2-c2nc3ccccc3s2)C1`, the Potency is 11.3 µM (active) in assay [1], 8.96 µM (active) in [2], 31.6 µM (active) in assay [3] and 5.65 µM (active) in assay [6].

Take `CC1CCN(c2ccc(CNC(=O)CC3CCOCC3)cc2)CC1`: the Potency result in assay [1] and in [2] was “inactive” each time. The Potency in assay [7] is 10 µM (active).

For the compound `O=S(=O)(NCCCCCCNS(=O)(=O)c1c(F)cccc1F)c1ccc2c(c1)OCCO2`, the Potency result in assay [1], in assay [3] and in [5] was “inactive” each time. For the same compound, the Potency was 5.01 µM (active) in [2] and 8.96 µM (active) in assay [6].

For the compound `N[C@@H](CC(=O)O)C(=O)Nc1ccc(Cl)cc1C(=O)c1ccc[nH]1`, the Potency result in [1], in assay [2], in assay [3], in [5] and in assay [6] was “inactive” each time.

`COc1ccccc1-c1no[n+]([O-])c1C#N`: the Potency result in assay [1], in assay [3], in assay [5] and in [6] was “inactive” in each case. Further, the Potency in assay [2] is 3.18 µM (active).

For `COc1cccc(Nc2nc(C#N)nc(NC3CCCC3)n2)c1`, the Potency result in assay [1], in [3], in assay [5] and in assay [6] was “inactive” each time. Besides, the Potency in assay [2] was 10.1 µM (active).

Consider `Cc1cc2c(s1)c1cnn(Cc3ccc(-n4cncn4)cc3)c(=O)c1n2C`, for which the Potency was 25.1 µM (active) in assay [1], 14.1 µM (active) in [2] and 11.3 µM (active) in [6]. Also, the Potency entry in assay [3] and in [5] was “inactive” throughout.

Take `FC(F)(F)c1ccc(-c2nc(-c3nnc4n3CCCCC4)c(C(F)(F)F)o2)cc1`: the Potency entry in assay [1], in [2], in assay [3] and in assay [5] was “inactive” throughout.
